High-throughput results from PubChem.
MEKK3 PB1 HTS: MEKK3-MEK5 PB1 interaction, increase or decrease; bead-based flow cytometry, Alexa488-MEK5 binding to MEKK3; actives lie on both sides; 0 = blocked by unlabeled MEK5, 100 = vehicle; binding response (% of control), % at 10 µM; AID 1529; 290,000 compounds, 1.4% hits;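 active = binding response more than 3 SD above or below the average of its plate-row segment, actives on both sides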;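 note: Alexa488 bead fluorescence after subtracting the streptavidin-only scavenger bead signal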
Target sequence (Q99759 whole entry, looked up): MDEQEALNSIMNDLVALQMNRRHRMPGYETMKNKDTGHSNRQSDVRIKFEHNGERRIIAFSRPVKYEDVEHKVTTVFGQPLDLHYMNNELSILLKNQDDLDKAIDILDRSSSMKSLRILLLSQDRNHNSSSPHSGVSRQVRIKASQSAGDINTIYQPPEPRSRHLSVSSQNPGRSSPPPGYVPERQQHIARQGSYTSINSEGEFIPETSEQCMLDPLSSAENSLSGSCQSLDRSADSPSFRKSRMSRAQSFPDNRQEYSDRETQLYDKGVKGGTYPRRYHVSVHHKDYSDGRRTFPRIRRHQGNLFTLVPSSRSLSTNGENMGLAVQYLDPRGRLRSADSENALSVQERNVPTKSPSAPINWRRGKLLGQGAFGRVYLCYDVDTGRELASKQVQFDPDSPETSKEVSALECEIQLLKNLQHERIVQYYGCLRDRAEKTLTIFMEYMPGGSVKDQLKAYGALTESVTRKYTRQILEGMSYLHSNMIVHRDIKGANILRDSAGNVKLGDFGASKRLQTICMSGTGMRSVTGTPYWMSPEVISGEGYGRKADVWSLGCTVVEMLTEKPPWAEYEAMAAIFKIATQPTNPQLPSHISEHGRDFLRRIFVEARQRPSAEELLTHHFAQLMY
MEKK2wt PB1 HTS: raises or lowers MEK5 binding to wildtype human MEKK2 PB1 domain; bead flow cytometry, Alexa488-MEK5 binding to MEKK2 WT; actives lie on both sides; binding response (% of control), % at 10 µM; 290,000 compounds, 1.1% hits; in the data active = binding response below about 67% or above about 130%
VLA-4 inh: inhibition in a human VLA-4 binding assay; inhibition, % (about 7 µM as worked out from the volumes in the protocol); VLA-4 expressing cells, ligand binding flow cytometry; P13612; 330,000 compounds, 0.2% hits; AID 2557; in the data active = inhibition above about 50%
MEKK2 mut-MEK5: signal of MEK5 binding to mutant human MEKK2 PB1 domain; bead flow cytometry, Alexa488-MEK5 binding to MEKK2 mutant; percent response, % at 10 µM; 290,000 compounds, 0.35% hits; AID 1530; in the data active = percent response above about 24%, passing the limit was not always enough
MEKK2wt confirm: raises or lowers MEK5 binding to wildtype human MEKK2, retest. shares compounds with MEKK3 PB1 HTS. bead flow cytometry, Alexa488-MEK5 binding to MEKK2 WT; actives lie on both sides. binding response (% of control), % at 10 µM. 5,900 compounds, 2.4% hits. AID 1892; in the data active = binding response below about 16% or above about 210%; inactive = in between
MEKK2mut confirm: signal of MEK5 binding to mutant human MEKK2, retest; shares compounds with MEKK3 PB1 HTS; bead flow cytometry, Alexa488-MEK5 binding to MEKK2 mutant; percent response, % at 10 µM; 5,900 compounds, 2% hits; in the data active = percent response mostly above about 71%, no sharp cut-off; inactive = mostly below about 38%;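 note: higher means compound restores mutant binding toward wildtype level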
MEKK3 confirm: confirmation of inhibitors of MEK5 binding to human MEKK3; shares compounds with MEKK3 PB1 HTS; bead flow cytometry, Alexa488-MEK5 binding to MEKK3; hits give low values; binding response (% of control), % at 10 µM; 5,900 compounds, 1.8% hits;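 active = binding response below 72% of control, or above a set upper limit, though filed actives all read lower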;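 note: 100% = DMSO only wells and 0% = binding blocked by excess unlabeled MEK5; lower values mean stronger disruption of MEK5 binding to MEKK3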
An asterisk follows results filed as active; x = no result given; [ ] = remark or other dose. Rows were chosen to be rich in hits. Some 2.2% of all compounds tested hit in one or more screens of this group.

SMILES	MEKK3 PB1 HTS	MEKK2wt PB1 HTS	VLA-4 inh	MEKK2 mut-MEK5	MEKK2wt confirm	MEKK2mut confirm	MEKK3 confirm
Cc1[nH]c2ccccc2c1C(=O)C(=O)NCCC1=CCCCC1	135.0*	104.0	-0.9	0.0	98.0	6.0	102.0
CC(C)CN1CCN(Cc2cn(C)c3ccccc23)CC1CCO (centres undefined)	104.0	108.0	7.3	9.0	x	x	x
O=C(Nc1ccncc1)Nc1ccccn1	106.0	107.0	10.7	4.0	x	x	x
O=C(CCSCc1cccc(Cl)c1)NCCC1=CCCCC1	113.0	101.0	2.6	0.0	x	x	x
CCN(CC)CCOC(=O)c1ccc(NC(=O)CCCN2C(=O)/C(=C\c3cccs3)SC2=S)cc1	102.0	154.0*	-16.6	17.0	147.0	28.0	93.0
Cc1cc2ccccc2n1CCNC(=O)c1ccc(S(=O)(=O)N2CCCCC2)cc1	82.0*[inhibitor]	79.0	11.5	-7.0	80.0	-3.0	89.0
COCCNC(=O)Nc1ccc2nc(-c3cccs3)c(-c3cccs3)nc2c1	92.0	67.0*[inhibitor]	-2.0	-3.0	67.0	-18.0	90.0
NC(=O)C1CCN(c2nc(-c3ccc4c(c3)OCCO4)cs2)CC1	x	x	11.2	x	x	x	x
C1=C(CCNc2ncnc3c2[nH]c2ccccc23)CCCC1	95.0	143.0*	-0.1	26.0	140.0	20.0	107.0
Nc1c(N(CCO)C(=O)/C=C/c2ccco2)c(=O)[nH]c(=O)n1Cc1ccccc1	50.0*[inhibitor]	61.0	29.6	-4.0	99.0	-8.0	102.0
O=C(O)Cn1cc(/C=N/Nc2ccc([N+](=O)[O-])cn2)c2ccccc21	104.0	107.0	0.0	2.0	x	x	x
CCOc1ccc(-c2cnc(NCc3cccc4ccccc34)n2CCOC)cc1	117.0	192.0*	-9.7	20.0	132.0	4.0	99.0
Cc1cc(N/N=C/c2ccccc2Br)nc2ccccc12	99.0	144.0*	-7.6	22.0	136.0	13.0	104.0
Nc1ccccc1Nc1cc(-c2ccccc2)nn1-c1cccc(Cl)c1	141.0*	113.0	9.7	1.0	109.0	2.0	102.0
COc1ccccc1-n1cnnc1SC(C)C(=O)Nc1ccc(NC(C)=O)cc1 (centres undefined)	96.0	56.0*[inhibitor]	24.2	-5.0	95.0	-5.0	97.0
CCCN1CCC(NC(=O)CC2C(=O)NCCN2Cc2cccc(OC)c2)CC1 (centres undefined)	100.0	110.0	1.0	9.0	x	x	x
O=c1[nH]c(NNC(=S)NCc2ccccc2)nc2c1C1(CCCCC1)Cc1ccccc1-2	100.0	94.0	-3.4	-1.0	x	x	x
COc1ccc(-c2csc(N(CCCN(C)C)C(=O)c3cccs3)n2)cc1	110.0	130.0	9.4	12.0	x	x	x
COc1ccc(Cl)cc1NC(=O)NC1CCCCC1	81.0*[inhibitor]	91.0	9.3	-13.0	93.0	-4.0	96.0
COc1cc(NC(=O)c2ccccc2)c(OC)cc1Cl	114.0	102.0	3.1	9.0	x	x	x
COc1ccc(-c2noc(CN3CCOCC3)n2)cc1OC	1.0*[inhibitor]	0.0*[inhibitor]	-3.6	-65.0	97.0	-6.0	98.0
Cc1ccccc1N(CC(=O)NC1CCCC1)C(=O)C1(C)CC(=O)N=C2C=CC=CN21 (centres undefined)	46.0*[inhibitor]	68.0	29.8	-4.0	100.0	-4.0	100.0
CCN(CC)CCNC(=O)c1ccc(NC(=O)c2cccc(S(=O)(=O)N3c4ccccc4CC3C)c2)cc1 (centres undefined)	105.0	174.0*	8.5	37.0*	135.0	20.0	108.0
CCOc1ccc2nc(N(CCN(C)C)C(=O)c3ccc4c(c3)CCCC4)sc2c1	107.0	152.0*	22.5	25.0*	147.0	23.0	103.0
CC(=O)Nc1ccc(NC(=O)C(=O)N/N=C/c2cccnc2)cc1	85.0	86.0	3.7	-24.0	x	x	x
SMILES	MEKK3 PB1 HTS	MEKK2wt PB1 HTS	VLA-4 inh	MEKK2 mut-MEK5	MEKK2wt confirm	MEKK2mut confirm	MEKK3 confirm
O=C(NC12CC3CC(CC(C3)C1)C2)C1CC(=O)N(c2ccccc2)C1 (centres undefined)	107.0	100.0	-3.7	25.0*	99.0	-3.0	99.0
C=CCc1c(OC(C)=O)c2ccccc2n(C)c1=O	147.0*	104.0	8.8	0.0	106.0	3.0	106.0
COc1ccc(Cn2c(-c3ccco3)nc3c(c(=O)c4ccccc4n3C)c2=O)cc1	136.0*	108.0	6.9	28.0	101.0	6.0	106.0
CCCCn1c(N)c(N(CC(C)C)C(=O)c2c(-c3ccccc3)noc2C)c(=O)[nH]c1=O	x	x	14.2	x	x	x	x
COc1ccc(C[C@H]2CN3C(=NC[C@H]3C)N2CCNC(=O)c2ccc(C)c(Br)c2)cc1	104.0	126.0	x	10.0	x	x	x
O=C(Nc1cccc2ncccc12)c1ccc(F)cc1	132.0*	101.0	34.8	0.0	108.0	-2.0	103.0
Cc1cc(C)c(NC(=O)C2CCCN2C(=O)NC2CCCCC2)c(C)c1 (centres undefined)	125.0*	102.0	26.9	6.0	108.0	3.0	105.0
COc1ccc(OCCC(=O)OCC(=O)NCCc2ccccc2)cc1	99.0	101.0	1.2	0.0	x	x	x
CCOC(=O)C1(Cc2ccc(OC)cc2)CCN(C(=O)c2cc(C)nn2C)CC1	100.0	103.0	4.4	-2.0	x	x	x
Cc1ccc(-c2csc(N(CCCN(C)C)C(=O)c3ccco3)n2)cc1	114.0	202.0*	9.3	30.0	183.0	49.0	107.0
COCC1CCN(Cc2cn[nH]c2-c2ccc(OC)c(F)c2)C1 (centres undefined)	104.0	106.0	-3.8	2.0	x	x	x
NC(=O)CCC(NC(=O)c1ccc(Cl)cc1)C(=O)O (centres undefined)	96.0	94.0	-0.2	-6.0	x	x	x
COc1ccc(-c2nc(-c3ccccc3)nc(N3CCN(C)CC3)c2C#N)cc1	105.0	152.0*	1.3	6.0	154.0	28.0	107.0
COc1ccc(NC(=O)COC(=O)CNC(=O)c2cc(OC)c(OC)c(OC)c2)cc1	145.0*	105.0	9.6	0.0	104.0	4.0	103.0
CC(C)(C)NC(=O)C(=O)NCCC1=CCCCC1	103.0	105.0	20.0	-2.0	x	x	x
COC(=O)C1=C(C(=O)OC)C(c2ccc(OC)c(OC)c2)c2sc(=O)[nH]c2S1 (centres undefined)	55.0*[inhibitor]	60.0*[inhibitor]	-10.4	-17.0	90.0	-8.0	90.0
Cc1cccc(Nc2nnc(SCC(=O)Nc3ccccc3[N+](=O)[O-])s2)c1	88.0	95.0	17.9	-1.0	x	x	x
N#Cc1ccc(-c2csc(NC(=O)c3cc(-c4cccs4)nc4ccccc34)n2)cc1	63.0*[inhibitor]	38.0*[inhibitor]	-3.4	-31.0	103.0	10.0	107.0
COc1ccc(C(=O)CSc2n[nH]c(C)n2)cc1[N+](=O)[O-]	46.0*[inhibitor]	59.0	-8.4	-14.0	104.0	1.0	101.0
